High-throughput results from PubChem.
MITF primary = MITF inhibitors, primary screen, biochemical, AlphaScreen, human. Microphthalmia-associated transcription factor (Homo sapiens), O75030. AlphaScreen MITF homodimerization, bead proximity signal. inhibition, % at 2.6 µM. 650,000 compounds, 0.91% hits. AID 1259374, 2018; in the data active = inhibition above about 50%;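 also: 0% = vehicle wells with protein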
FBW7 activator = FBW7 E3 ligase activators, primary screen, biochemical, AlphaScreen, human | 650,000 compounds, 0.13% hits | normalized activity (activation), % at 26.1 µM | AlphaScreen FBW7–phospho-cyclin E peptide binding, activator screen | AID 1259310, 2017 | F-box/WD repeat-containing protein 7 (Homo sapiens), Q969H0; in the data active = normalized activity above about 1.9%;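 also: purified mutant Fbw7 with reduced substrate affinity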
Target sequence (Q969H0 whole entry, looked up): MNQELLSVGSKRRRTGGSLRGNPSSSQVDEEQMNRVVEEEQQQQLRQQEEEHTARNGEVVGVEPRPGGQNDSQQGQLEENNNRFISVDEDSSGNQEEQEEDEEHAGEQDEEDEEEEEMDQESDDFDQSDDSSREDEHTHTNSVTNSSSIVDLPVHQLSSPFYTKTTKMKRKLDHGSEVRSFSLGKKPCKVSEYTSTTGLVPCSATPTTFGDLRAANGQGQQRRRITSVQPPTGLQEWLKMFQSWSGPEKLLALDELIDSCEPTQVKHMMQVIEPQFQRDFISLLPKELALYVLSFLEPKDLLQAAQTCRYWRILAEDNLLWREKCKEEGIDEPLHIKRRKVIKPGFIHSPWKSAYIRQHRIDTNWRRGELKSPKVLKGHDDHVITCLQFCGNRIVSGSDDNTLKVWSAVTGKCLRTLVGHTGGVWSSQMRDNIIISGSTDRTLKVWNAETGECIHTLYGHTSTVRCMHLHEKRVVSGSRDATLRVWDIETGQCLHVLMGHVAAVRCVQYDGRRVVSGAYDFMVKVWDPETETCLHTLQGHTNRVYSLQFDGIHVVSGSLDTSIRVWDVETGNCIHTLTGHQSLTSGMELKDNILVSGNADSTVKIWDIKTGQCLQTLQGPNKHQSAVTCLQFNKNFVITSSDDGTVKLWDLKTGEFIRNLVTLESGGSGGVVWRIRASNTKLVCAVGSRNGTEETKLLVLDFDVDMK
GPR151 ag = activators of human GPR151, primary screen, cell-based, PathHunter beta-arrestin, luminescence; G-protein coupled receptor 151 (Homo sapiens), Q8TDV0; PathHunter beta-arrestin GPR151 cells; activation, % at 11.2 µM; 650,000 compounds, 1% hits; in the data active = activation above about 4.9%;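 also: 0% = median of compound wells and 100% = cells with positive control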
TEAD-YAP inh = TEAD-YAP interaction inhibition, primary screen, TEAD-YAP interaction inhibitor project, luminescence, HEK-TIYL cells; 640,000 compounds, 1.4% hits; TEAD-Gal4/YAP UAS-luciferase luminescence; inhibition, % at 9.12 µM; AID 1259422, 2018; in the data active = inhibition above about 32%;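 also: 0% = median of test compound wells and 100% = reference inhibitor wells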
MITF inh conf = MITF inhibitors, retest of hits, confirmation, biochemical, AlphaScreen, triplicate | shares compounds with MITF primary | AlphaScreen MITF homodimerization, biotin/His-MITF beads | inhibition, % at 2.6 µM | 4,700 compounds, 16% hits;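 active = inhibition above a cutoff derived from the DMSO control wells, cut at about 28% in these data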;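 also: 0% = MITF dimer wells with DMSO only; inhibitors lower the bead chemiluminescence by keeping MITF from dimerizing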
AS interf DR = AlphaScreen optical interference compounds, dose response, counter-screen, biochemical, HTS; shares compounds with MITF primary; AlphaScreen optical interference counterscreen, cell-free; IC50, µM; 480 compounds, 6% hits; call rule not given here
AS interf ctr = AlphaScreen optical interference compounds, counter-screen for MITF inhibitor project, biochemical, triplicate. shares compounds with MITF primary. LysRS AlphaScreen counterscreen, signal interference. inhibition, % at 2.6 µM. 4,700 compounds, 7.6% hits. AID 1259376, 2018;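 active = inhibition above a cutoff derived from the DMSO control wells, cut at about 30% in these data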
The depositor's hits bear a star; x = no result shown. Compounds with a hit are over-represented: about 3.5% of the library has one in this group of screens.

SMILES	MITF primary	FBW7 activator	GPR151 ag	TEAD-YAP inh	MITF inh conf	AS interf ctr	others
c1ccc(Cc2nc3cnccn3c2NCc2ccc3c(c2)OCO3)cc1	68*	0	0	3	7	10
COc1cc(CN2CCN(C/C=C/c3ccccc3)CC2)ccc1O	52*	0	-1	3	0	3
CCSCCOC(=O)C1=C(C)NC2=C(C(=O)C(C(=O)OC)C(C)C2)C1c1cccc(OCc2ccccc2)c1 (stereo unspecified)	71*	0	0	-2	-18	-8
O=S(=O)(NCCO)c1ccc2cc(O)ccc2c1	-7	0	1	-5	x	x
O=C(CCc1ccccc1)N1CCN(c2nc3ccccc3s2)CC1	-2	0	1	-24	x	x
COc1ccc(Cl)cc1N1CC(O)=C(c2nc3ccccc3[nH]2)C1=N	9	0	1	-5	x	x
Cc1ccc(/C=N/NC(=O)CCN2CCN(C)CC2)cc1	54*	0	0	1	7	0
Cc1ccc2nc(-c3ccc(N4C(=O)CC(NCc5ccco5)C4=O)cc3)sc2c1 (stereo unspecified)	0	0	0	3	x	x
COc1ccc(CN(C)CCc2ccccn2)c(OC)c1OC	58*	0	1	0	13	15
Cc1nn(-c2ccc(F)cc2)c(C)c1CNCc1ccccc1	70*	0	0	-3	25	10
Cc1ccc(OCCOCCN2CCN(C)CC2)cc1	60*	0	0	-3	8	9
O=C(c1ccccn1)N1CCN(C(=O)c2ccccn2)CC1	-11	0	0	2	x	x
NCCCNc1c2c(nc3cc(-c4ccc(Cl)cc4)nn13)CCC2	54*	0	1	2	13	19
CC1CCN(CC(=O)Nc2ccccc2N2CCOCC2)CC1	69*	0	-1	5	1	17
COCCCNCCCCOc1ccc(OCc2ccccc2)cc1	53*	0	0	-27	3	23
CC1CC(C)CN(S(=O)(=O)c2ccc(C(=O)Nc3nc4ccc(F)cc4s3)cc2)C1 (stereo unspecified)	-6	0	-1	11	x	x
CC(=O)c1ccc2c(c1)CC(c1nc3ncc(-c4ccnc(N)n4)cc3[nH]1)CO2 (stereo unspecified)	51*	1	2	11	23	-12
COc1ccc(Oc2nc3c(C)cccn3c(=O)c2/C=C(\C#N)C(=O)N2CCCCC2)cc1	6	0	1	4	x	x
CN1CCN(C2=CC(=[N+]3CCCCC3)CC(C)(C)C2)CC1	7	0	-1	1	x	x
O=C(CN1C(=O)/C(=C\c2ccccc2)Oc2ccccc21)NC1CCCCC1	7	1	-1	-3	x	x
Cc1nc(C)n(-c2ccc(Nc3nccc(-c4cc(F)cc(-c5cnn(C)c5)c4)n3)cc2)n1	9	0	-1	-1	x	x
NC(=O)c1oc2ccccc2c1NC(=O)c1sc2ccccc2c1Cl	58*	0	0	5	8	6
CCN(CC)CCN1CC(c2ccccc2)CC1=O (stereo unspecified)	58*	0	0	5	17	11
Cc1ccc(OCCCN2CCCCC2)c([N+](=O)[O-])c1	87*	0	-1	-28	-5	10
CCCCc1cc(=O)oc2c(C)c(OCC(=O)N(C)C)ccc12	7	0	0	9	x	x
SMILES	MITF primary	FBW7 activator	GPR151 ag	TEAD-YAP inh	MITF inh conf	AS interf ctr	others
Cc1c(NC(=O)CCN2C(=O)C3C4CCC(C4)C3C2=O)ccc(Br)c1Cl (stereo unspecified)	68*	0	-1	-19	10	-3
CCN(CC)CCCn1c(-c2ccc(Cl)cc2)cn2c3ccccc3nc12	-3	1	0	2	x	x
CC1CN(C(=O)N2CCC(C(=O)O)CC2)c2ccccc2S1 (stereo unspecified)	1	0	-1	-13	x	x
COc1ccc(NC(=O)c2c(NC(=O)c3ccccc3Br)sc3c2CCCCC3)cc1	-6	0	1	-2	x	x
Cc1ccc(C)c(Cn2c(NCCNC(=O)C3CCC3)nc3c2c(=O)n(C)c(=O)n3C)c1	73*	0	0	8	4	13
CC1CCC(N2CCN(Cc3ccccn3)CC2)CC1 (stereo unspecified)	64*	1	-2	12	0	3
CCc1cc(OCCCN2CCN(CC)CC2)ccc1Cl	67*	0	0	7	16	16
O=C(OCCCC(=O)N1CCOCC1)c1cc(-c2ccco2)nc2ccccc12	73*	0	-1	-7	77*	4	AS interf DR=>6.6
O=C(c1ccccc1)c1ccc(OCCCN2CCCC2)cc1	53*	0	-1	8	0	0
OC(CNCC1CCCO1)COc1ccc(OCC(O)CNCC2CCCO2)cc1 (stereo unspecified)	9	0	1	2	x	x
COc1cccc(O)c1CN1Cc2cc(C)ccc2OC(C)C1 (stereo unspecified)	-8	0	-1	-2	x	x
O=C(C1c2ccccc2Oc2ccccc21)N1CCCC(c2nc(-c3cccnc3)n[nH]2)C1 (stereo unspecified)	62*	0	0	-1	7	14
CN1C(=O)N(C)C2(CCN(S(=O)(=O)c3ccccc3F)CC2)C1=O	7	0	0	-1	x	x
O=C(N/N=C/c1ccc(N2CCOCC2)o1)c1ccccc1	16	0	0	-32	x	x
CCN1CCN(CCOc2ccccc2CO)CC1	39	-1	0	7	x	x
CCN1CCN(CCOCCOc2ccccc2Br)CC1	56*	0	1	4	13	15
O=[N+]([O-])c1cccc(C2SCCN2S(=O)(=O)c2ccc(I)cc2)c1 (stereo unspecified)	3	0	0	-5	x	x
CN(C)C(=O)c1ccc(N2CCC(NCC3CCCN(CCc4ccccc4)C3)CC2)cc1 (stereo unspecified)	-7	0	0	-11	x	x
COc1ccc(-c2cc(N)n(S(=O)(=O)c3ccc([N+](=O)[O-])cc3)n2)cc1	9	0	0	10	x	x
Cc1ccc(CNC(=O)CSc2nc3n[nH]c(C)c3c(=N)n2-c2cc(C)ccc2C)cc1	7	0	0	-2	x	x
COCCNC(CC(=O)Nc1ccccc1)C(=O)O (stereo unspecified)	18	0	-1	5	x	x
C=CCc1cc(C)ccc1OCCNCCOC	53*	0	0	4	-1	-4
COc1ccc(N=Cc2c(O)n(C)c(=S)n(C)c2=O)cc1	-7	0	0	-1	x	x
CC(C)NC(=O)/C(C#N)=C/c1ccc(-c2ccc([N+](=O)[O-])cc2Br)o1	73*	0	1	-18	77*	-20	AS interf DR=>7.1
Fc1ccccc1OCCN1CCN(Cc2ccccc2)CC1	73*	0	2	-12	2	-5
